Assay results taken from PubChem BioAssay (NCATS).
“And” between values parts separate entries of the source, which are not always exact repeats. Equal values may be shown once. Results filed as inconclusive are left out. Some compounds were tested as several samples or in several runs, with calls that do not always agree. The source made the active and inactive calls. Unless noted, calls come from the whole dose curve; as a rule, active = well fitted curve in the direction sought with a large enough effect; inconclusive = small, poorly fitted or top-dose-only effect, or another doubt; inactive = no such curve, though single readings can be large; an effect the other way counts as inactive or inconclusive.

Key:
C33A = assay: Primary qHTS to identify gynecologic anti-cancer compounds using libraries of approved drugs and bioactive compounds (AID 1345084); conditions: Gynecologic cancer cell panel viability, ATPlite luminescence, 48 h; series mostly up to 57.5 µM; note: nearly all actives have a fitted effect of over 55% in size; note: potency is the fitted concentration of half-maximal effect
In short: (§1)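 In this quantitative HTS, cell killing is estimated from loss of ATP-dependent luciferase light. Cells see five compound concentrations over a 48 h exposure.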

Es-2 = assay: as above; conditions: Gynecologic cancer cell panel viability, ATPlite luminescence, 48 h; series mostly up to 57.5 µM
In short: as §1

HeLa = assay: as above; conditions: Gynecologic cancer cell panel viability, ATPlite luminescence, 48 h; series mostly up to 57.5 µM
In short: as §1

JEG-3 = assay: as above; conditions: Gynecologic cancer cell panel viability, ATPlite luminescence, 48 h; series mostly up to 57.5 µM
In short: as §1

Tov-21-G = assay: as above; conditions: Gynecologic cancer cell panel viability, ATPlite luminescence, 48 h; series mostly up to 57.5 µM
In short: as §1

[1] = Drug repurposing screens with cells derived from glioblastoma tumor samples (AID 1345199); conditions: GBM patient neurospheres viability, ATP luminescence, 48 h; note: nearly all actives have a fitted effect of over 40% in size; note: potency is the fitted concentration of half-maximal effect; for activity, negative = cell killing: % is set by controls: 0 for no effect and ±100 for the full control effect
In short: (§2)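 Four patient lines of CD133+ GBM neurospheres were screened at several concentrations; hits were retested in those lines plus three slower-growing GBM lines, using 48-hour treatment and ATP-based viability.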

astro = assay: as above; conditions: viability, ATP luminescence, 48 h; series mostly up to 45.9 µM
In short: as §2

CASKI = assay: Primary qHTS to identify gynecologic anti-cancer compounds using libraries of approved drugs and bioactive compounds (AID 1345084); conditions: Gynecologic cancer cell panel viability, ATPlite luminescence, 48 h; series mostly up to 57.5 µM; note: nearly all actives have a fitted effect of over 55% in size; note: potency is the fitted concentration of half-maximal effect
In short: as §1

Hek293T = assay: as above; conditions: Gynecologic cancer cell panel viability, ATPlite luminescence, 48 h, control line for the selectivity index; series mostly up to 57.5 µM
In short: as §1

OV90 = assay: as above; conditions: Gynecologic cancer cell panel viability, ATPlite luminescence, 48 h; series mostly up to 57.5 µM
In short: as §1

PA-1 = assay: as above; conditions: Gynecologic cancer cell panel viability, ATPlite luminescence, 48 h; series mostly up to 57.5 µM
In short: as §1

Tov112D = assay: as above; conditions: Gynecologic cancer cell panel viability, ATPlite luminescence, 48 h; series mostly up to 57.5 µM
In short: as §1

[2] = molecular target: Nuclear receptor subfamily 1 group I member 2 (Rattus norvegicus) (UniProt Q9R1A7); assay: qHTS assay for small molecule activators of the rat pregnane X receptor (rPXR) signaling pathway (AID 651751; call rule not given here; note: 0% is about no effect); conditions: rPXR reporter cells, luciferase (One-Glo), 24 h
Chain of Nuclear receptor subfamily 1 group I member 2 (Rattus norvegicus) (Q9R1A7 whole entry, looked up): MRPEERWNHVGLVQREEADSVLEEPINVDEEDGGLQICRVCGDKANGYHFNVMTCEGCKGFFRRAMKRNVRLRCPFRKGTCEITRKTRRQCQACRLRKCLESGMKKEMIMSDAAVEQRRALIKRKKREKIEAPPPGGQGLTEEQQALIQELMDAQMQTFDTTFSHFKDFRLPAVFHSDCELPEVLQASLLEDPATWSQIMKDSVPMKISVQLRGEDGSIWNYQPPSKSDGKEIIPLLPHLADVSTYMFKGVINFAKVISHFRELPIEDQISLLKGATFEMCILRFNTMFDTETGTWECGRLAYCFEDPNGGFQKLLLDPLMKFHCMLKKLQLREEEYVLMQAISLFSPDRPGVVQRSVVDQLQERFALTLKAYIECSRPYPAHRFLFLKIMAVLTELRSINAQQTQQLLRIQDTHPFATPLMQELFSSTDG

[3] = qHTS assay for small molecule activators of the human pregnane X receptor (PXR) signaling pathway (AID 720659; call rule not given here; note: 0% is about no effect)
SKOV3 = assay: Primary qHTS to identify gynecologic anti-cancer compounds using libraries of approved drugs and bioactive compounds (AID 1345084); conditions: Gynecologic cancer cell panel viability, ATPlite luminescence, 48 h; series mostly up to 57.5 µM; note: nearly all actives have a fitted effect of over 55% in size; note: potency is the fitted concentration of half-maximal effect
In short: as §1

[4] = at 91.6 µM (top of the series), tumour line B
[5] = at 45.9 µM (top of the series), tumour line B
[6] = at 45.9 µM (top of the series), tumour line D
[7] = at 46 µM (top of the series), tumour line A

C[C@]12CCC(=O)C=C1CC[C@@H]1[C@H]3CC[C@](C)(O)[C@@]3(C)CC[C@@H]12
inactive: Potency (C33A) | Potency (Es-2) | outcome (JEG-3) | Potency (Tov-21-G) | activity, negative = cell killing [1, 4] -15.6% | Potency (astro)
active: Potency (HeLa) 31.6 µM | Potency ([1]; tumour line A) 39.8 µM

Cc1nnc2n1-c1ccc(Cl)cc1C(c1ccccc1Cl)=NC2
inactive: activity, negative = cell killing [1, 5] -10.7% | activity, negative = cell killing [1, 6] -8.42% | activity, negative = cell killing [1, 7] -36.4%

CN1C(=O)C(O)N=C(c2ccccc2)c2cc(Cl)ccc21 (stereo not given)
inactive: activity, negative = cell killing [1, 5] 2.89% | activity, negative = cell killing [1, 6] -6.26% | activity, negative = cell killing [1, 7] -24.3%

CN=C1CN(O)C(c2ccccc2)=c2cc(Cl)ccc2=N1
inactive: activity, negative = cell killing [1, 5] -15.1% and 1.01% | activity, negative = cell killing [1, 6] -14.7% and -15.6% | Potency (astro)
active: Potency ([1]; tumour line A) 11.2 µM

O=P1(N(CCCl)CCCl)NCCCO1 (stereo not given)
inactive: Potency (C33A) | outcome (CASKI) | Potency (Es-2) | Potency (HeLa) | outcome (Hek293T) | outcome (JEG-3) | Potency (OV90) | Potency (PA-1) | Potency (Tov-21-G) | Potency (Tov112D) | activity, negative = cell killing [1, 5] -0.921% | activity, negative = cell killing [1, 6] 1.42% | max response [2] 6.19% and -0.989% | outcome [3]

COc1cccc2c1C(=O)c1c(O)c3c(c(O)c1C2=O)C[C@@](O)(C(=O)CO)CC3OC1CC(N2CCOC(OC)C2)C(O)C(C)O1 (stereo not given in full)
active: Potency (C33A) 0.282 µM | Potency (HeLa) 0.224 µM | Potency (OV90) 0.447 µM | Potency (Tov-21-G) 0.1 µM | Potency (Tov112D) 0.1 µM

COC(=O)C(c1ccccc1)C1CCCCN1 (stereo not given)
inactive: activity, negative = cell killing [1, 5] -10.4% | activity, negative = cell killing [1, 6] 3.11% | activity, negative = cell killing [1, 7] -16.7% | Potency (astro) | max response [2] 1.26% and 1.36% | outcome [3]

C[C@](O)(CS(=O)(=O)c1ccc(F)cc1)C(=O)Nc1ccc(C#N)c(C(F)(F)F)c1
active: Potency ([1]; tumour line A) 12.6 µM
inactive: activity, negative = cell killing [1, 5] -21.4%

C[C@]12CC[C@@H]3c4ccc(OC(=O)N(CCCl)CCCl)cc4CC[C@H]3[C@@H]1CC[C@@H]2O
inactive: activity, negative = cell killing [1, 5] -7.93% | activity, negative = cell killing [1, 6] -5.83% | activity, negative = cell killing [1, 7] -29.8%
active: Potency (HeLa) 35.5 µM

CN[C@@H](C)Cc1ccccc1
inactive: activity, negative = cell killing ([1]; at 91.6 µM (top of the series), tumour line A) -24.4% | activity, negative = cell killing [1, 4] -1.76% | activity, negative = cell killing ([1]; at 91.6 µM (top of the series), tumour line D) 4.77% | Potency (astro)

COc1cccc(C(=O)CCN[C@@H](C)[C@H](O)c2ccccc2)c1
active: Potency ([1]; tumour line A) 28.2 µM | Potency ([1]; tumour line B) 22.4 µM | Potency ([1]; tumour line D) 22.4 µM
inactive: Potency (C33A) | outcome (CASKI) | Potency (Es-2) | Potency (HeLa) | outcome (Hek293T) | outcome (JEG-3) | Potency (PA-1) | outcome (SKOV3) | Potency (Tov-21-G) | Potency (Tov112D)

CC(C)C[C@H](CN)CC(=O)O
inactive: activity, negative = cell killing [1, 5] 2.42% | activity, negative = cell killing [1, 6] -14.3% | activity, negative = cell killing [1, 7] -19.6% | Potency (astro)

COc1ccc2c(c1)C13CCCC[C@@H]1C(C2)N(C)CC3 (stereo not given in full)
inactive: activity, negative = cell killing [1, 5] -6.27% | activity, negative = cell killing [1, 6] -5.01%
active: Potency ([1]; tumour line A) 35.5 µM

CN1C(=O)CC(=O)N(c2ccccc2)c2cc(Cl)ccc21
inactive: activity, negative = cell killing [1, 5] -10.8% | activity, negative = cell killing [1, 6] -2.22% | activity, negative = cell killing [1, 7] -21.5% | Potency (astro)

O=C1Nc2ccc(Cl)cc2C(c2ccccc2Cl)=NC1O (stereo not given)
inactive: activity, negative = cell killing [1, 5] 0.661% | activity, negative = cell killing [1, 6] -9.55% | activity, negative = cell killing [1, 7] -25.3%
